Most compounds without a hit are left out; they make up all but 18% or so of the library.
TDP1 cell noCPT: qHTS for Inhibitors of human tyrosyl-DNA phosphodiesterase 1 (TDP1): qHTS in cells in absence of CPT; DT40 Tdp1-/- hTDP1 cells, no CPT, ATP luminescence, 48 h; Potency, µM (highest dose often 46.2 µM), without a hit: at the highest dose activity change, negative = growth inhibition, actives largely listed as inhibitors; actives 15% (n = 420,000); AID 686978, 2013; also: potency is read from the fitted curve at half-maximal effect; nearly all actives have a fitted effect of over 55% in size
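Chicken DT40 Tdp1-/- cells stably complemented with human TDP1 were seeded at 400 cells/well with DMSO in place of 20 nM camptothecin. After compound pinning, cells grew at least 48 hr at 37 °C; viability read by CellTiter-Glo luminescence.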
CtBP-E1A inh: CtBP/E1A binding inhibition. AlphaScreen GST-E1A/His-CtBP binding, 1536-well; active compounds read low. activity change, % (concentration not given with the values). actives 0.49% (n = 340,000). AID 651724; in the data active = activity change below about -65%; inconclusive = mostly about -30% to -63%
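Steps: dispense buffer (Tris pH 8.0, NaCl 300 mM, TCEP 1 mM, BSA, Tween 20); add 5X protein mix (GST-E1A, His-CtBP, 125 nM each); pin 23 nL compound; 2 h at 37 °C, dark; add 5X beads (50 ug/mL); 1 h; read.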
TDP1 inh: TDP1 (human) enzyme inhibition. Q9NUW8. recombinant TDP1, AlphaScreen DNA substrate cleavage. Potency, µM (top dose mostly 130 µM), inactives show at the top dose activity change, negative = inhibition, usual class: inhibitors. actives 0.28% (n = 350,000); also: potency is read from the fitted curve at half-maximal effect; nearly all actives have a fitted effect of over 40% in size
Target sequence (Q9NUW8 whole entry, looked up): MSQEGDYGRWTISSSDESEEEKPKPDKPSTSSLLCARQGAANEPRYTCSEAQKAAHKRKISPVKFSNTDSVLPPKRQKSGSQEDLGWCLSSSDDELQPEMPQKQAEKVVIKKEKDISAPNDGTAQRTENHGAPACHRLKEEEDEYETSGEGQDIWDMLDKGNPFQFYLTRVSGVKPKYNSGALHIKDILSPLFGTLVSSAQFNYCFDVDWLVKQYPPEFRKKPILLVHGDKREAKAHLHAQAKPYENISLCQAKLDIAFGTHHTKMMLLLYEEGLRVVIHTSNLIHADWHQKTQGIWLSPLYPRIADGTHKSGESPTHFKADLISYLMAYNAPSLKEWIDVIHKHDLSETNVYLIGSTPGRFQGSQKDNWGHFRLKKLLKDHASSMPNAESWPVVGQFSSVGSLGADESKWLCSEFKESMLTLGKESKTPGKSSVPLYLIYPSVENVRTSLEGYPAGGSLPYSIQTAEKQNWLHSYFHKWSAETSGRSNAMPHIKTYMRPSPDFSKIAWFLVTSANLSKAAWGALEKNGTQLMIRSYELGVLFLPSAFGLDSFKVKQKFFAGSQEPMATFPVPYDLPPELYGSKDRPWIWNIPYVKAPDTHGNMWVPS
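Recombinant E. coli-expressed Tdp1 (1 nM) preincubated with compound 15 min at RT, then 5'-biotin/3'-phosphotyrosine-FITC DNA substrate (15 nM) added for 5 min. AlphaScreen beads (10 ug/ml) added, 10 min RT; tyrosine-FITC cleavage read as signal loss.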
TDP1 cell CPT: growth inhibition of DT40 Tdp1-/-;hTDP1 cells with camptothecin (screen for TDP1 inhibitors). chicken DT40 Tdp1-/-;hTDP1 cells + 20 nM CPT, ATP luminescence, 48 h. Potency, µM (highest dose often 46.2 µM), for the others: top-dose activity change, negative = growth inhibition, usual class: inhibitors. actives 12% (n = 420,000). AID 686979; also: potency is read from the fitted curve at half-maximal effect; nearly all actives have a fitted effect of over 55% in size
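Chicken DT40 Tdp1-/- cells complemented with human TDP1, 400 cells/well, exposed to compounds plus 20 nM camptothecin for at least 48 h at 37 C; viability read as ATP content by CellTiter-Glo luminescence.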
IL-1B inflam inh: blocks inflammasome-driven IL-1 beta release; THP-1 LPS/ATP IL-1B secretion, AlphaLISA, 16 h; active compounds read low; actives 4.7% (n = 360,000); activity change, % at 57.5 µM; AID 743279; in the data active = activity change below about -50%; inconclusive = mostly about -30% to -49%
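THP-1 cells pretreated 1 hr with compounds (up to 57.5 uM final), then stimulated with LPS (250 ng/mL final) plus ATP (1.25 mM final); secreted IL-1B measured by AlphaLISA after 16 hr, decreased signal indicating inhibition.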
Six1-Eya2 blk: inhibitors of human Six1/Eya2 interaction | AID 651725 | actives 0.56% (n = 360,000) | activity change, % (test concentration not listed) | AlphaScreen GST-Six1/His-Eya2 binding, biochemical; active compounds read low | Q15475+O00167; in the data active = activity change below about -65%; inconclusive = mostly about -30% to -63%
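GST-Six1 + His-Eya2 (5X stock: 250/500 nM); Tris pH 8.0, 300 mM NaCl, 0.05% BSA, 0.02% Tween 20; GSH donor/Ni acceptor beads; 1 h 37 °C dark; AlphaScreen readout.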
An asterisk follows results filed as active; u = inconclusive; x = no result given; [ ] = dose if it differs, or a comment. Unless noted, calls follow the shape of the dose curve; as a rule, active = well fitted curve in the direction sought with a large enough effect; inconclusive = small, poorly fitted or top-dose-only effect, or another doubt; inactive = no such curve, though single readings can be large; an effect the other way counts as inactive or inconclusive. % is scaled to controls: 0 for no effect and ±100 for the full control effect.

SMILES	TDP1 cell noCPT	CtBP-E1A inh	TDP1 inh	TDP1 cell CPT	IL-1B inflam inh	Six1-Eya2 blk
CC1(NC(=O)C2CCN(C(=O)Nc3ccccc3)CC2)CCS(=O)(=O)C1 (configuration not stated)	-7.6%	7.4	1.9%	-0.7%	33.9	19.6
CSc1ccc(CN2CCC2(C)C(=O)Nc2cnc3ccccc3c2)cc1 (configuration not stated)	u	-14.7	x	u	-20.3	-14.3
CCN(C(=O)Cn1nc(Cc2ccncc2)c2ccccc2c1=O)c1cccc(Cl)c1	20.6µM*	x	3.8%	u	x	x
COc1ccc(C(=O)NNC(=O)CN2CCC(n3nnc4cc(C)ccc43)CC2)cc1	-10.9%	1.6	5.3%	u	-3.3	0.4
CCCCCCCCN1C(=O)[C@H](CC(=O)NCCC(C)C)C[C@@]2(C(=O)OCC)CCC=C12	20.6µM*	-0.6	x	20.6µM*	9.0	-2.1
Cc1ccccc1C(=O)N1CCN(c2ccc(NC(=S)NC(=O)c3ccco3)cc2)CC1	25.9µM*	x	x	23.1µM*	u	-20.9
Cn1cccc1CC(=O)NNC(=O)Nc1cccc(Cl)c1	-5.3%	x	4.6%	-18.6%	-17.4	-1.1
Cn1c(SCC(=O)NC2CCCCCC2)nnc1-c1cccs1	-2.6%	2.9	3.1%	0.3%	-9.0	5.1
Cc1ccc(NC(=O)c2cc3ccccc3oc2=O)cc1S(=O)(=O)N(C)C	-1.5%	29.2	-2.7%	-0.8%	29.9	5.5
Cn1c(C(=O)NC2CC2)cc2c(=O)n(C)c3ccccc3c21	u	-6.4	4.9%	u	-63.3*	-4.7
Cc1ccc(OCCOCCNC(C)C)c(Br)c1	-23.4%	2.9	1.0%	-26.6%	-58.2*	4.4
O=C1C2C3C=CC(C2C(=O)N1c1nccs1)C1C(=O)N(c2nccs2)C(=O)C31 (configuration not stated)	12.4%	12.9	x	9.8%	-5.8	-1.1
CCS(=O)(=O)N1CCC(NC(=O)c2ccco2)CC1	9.3%	10.7	-2.1%	-1.4%	9.6	-2.1
Cc1cccc(NC(=O)CCS(=O)(=O)c2cc3c(cc2Cl)NC(=O)CO3)c1	u	2.0	2.4%	18.4µM*	0.0	-0.2
COc1ccc(NC(=O)Nc2cccc3c2O[C@H](CN(C)C(=O)Nc2ccc(C(F)(F)F)cc2)[C@@H](C)CN([C@H](C)CO)C3=O)cc1	16.4µM*	-2.7	0.4%	25.9µM*	-16.7	-10.0
CCOC(=O)[C@]12CCC=C1N(Cc1cccc3ccccc13)C(=O)[C@H](CC(=O)NCCc1ccccc1OC)C2	18.4µM*	2.1	x	u	u	-3.7
COc1ccc(NC(=O)Cc2nnc(SCC(=O)Nc3cc(C)ccc3OC)n2C)cc1	-17.4%	17.5	-1.0%	-12.1%	0.0	0.8
O=C(O)CSC1CC(=O)N(c2ccc(Cl)c(Cl)c2)C1=O (configuration not stated)	-27.0%	-2.8	5.2%	-5.2%	2.8	0.8
COC(=O)[C@H]1C[C@H]1[C@@H](NC(=O)c1ccc[nH]1)c1ccccc1	0.7%	-3.6	11.5%	-1.0%	51.9	2.4
COc1ccc(CCNC(=O)c2c(C)oc3ncn(CC(C)C)c(=O)c23)cc1OC	u	x	5.3%	-15.1%	x	x
COc1ccc(NC(=O)CSc2nc3ccccc3nc2N2CCOCC2)cc1	-25.7%	3.2	x	-8.6%	-22.2	-0.3
O=C(Cc1ccc(Cl)cc1Cl)NC1CCCCCC1	u	-13.0	x	-27.4%	-24.3	19.0
CCc1cc(C(=O)OC)c(NC(=O)CN2CCN(C(=O)c3ccco3)CC2)s1	u	-5.4	0.6%	u	0.0	-5.6
Cc1nn(Cc2ccc(F)cc2)c(C)c1NC(=O)c1cc2ncc(Br)cn2n1	-12.9%	x	31.6µM*	u	0.0	-8.6
CCOC(=O)/C(=C\C=C1/Sc2cc(OCC)c(OCC)cc2N1CC)C(C)=O	2.31µM*	-21.6	-1.2%	1.84µM*	-93.0*	u
SMILES	TDP1 cell noCPT	CtBP-E1A inh	TDP1 inh	TDP1 cell CPT	IL-1B inflam inh	Six1-Eya2 blk
c1ccc(Oc2cccc(OCCCCN3CCCC3)c2)cc1	18.4µM*	-11.7	-5.9%	u	0.0	-1.3
COc1ccc(/C=N/NC(=O)c2cccnc2)cc1O	-1.8%	-0.7	x	-0.4%	15.4	-18.3
COc1ccc(C2=CC(=O)C[C@H](CN3C(=O)c4ccccc4C3=O)N(C(=O)OC(C)(C)C)O2)cc1	u	-5.2	x	u	13.6	-7.4
O=C(/C=C/NCc1cccnc1)c1ccc(Br)cc1	10.4%	-0.1	x	1.9%	-18.8	-6.7
CCCNC(=O)c1cccc(NC(=O)C(C)C)c1	0.0%	x	-2.7%	-5.9%	-10.5	-1.5
COC(=O)C1=C(COc2ccccc2)NC(=O)NC1c1ccc2ccccc2c1 (configuration not stated)	23.1µM*	-0.8	x	u	-11.7	-1.2
CCOC(=O)c1cc(-c2ccc(OC)cc2)n(CCC(=O)NC2CCCCC2)c1C	16.4µM*	x	-6.6%	20.6µM*	x	x
Cc1ccc(S(=O)(=O)n2nc(C)c(Br)c2C)c(C)c1C	20.6µM*	9.7	0.0%	u	43.1	11.9
CCc1cccc(OCC(O)Cn2c(N3CCCCC3)nc3c2c(=O)[nH]c(=O)n3C)c1 (configuration not stated)	7.31µM*	5.4	3.8%	8.2µM*	u	0.4
CCOC(=O)C1C(=O)C=C(c2cccs2)CC1c1ccccc1 (configuration not stated)	16.4µM*	-1.6	1.1%	u	-11.0	-7.9
Cc1ccc(CSc2nc3ccncc3[nH]2)cc1	14.6µM*	-1.0	5.9%	u	-16.7	2.6
O=C(NCCCOC(=O)c1ccccc1)c1ccccc1	-4.2%	7.6	x	-9.1%	7.4	-0.1
COCCCn1c(=O)/c(=C\c2ccccc2OC(C)C)s/c1=C(/C#N)C(=O)Nc1ccc(C(=O)O)cc1	14.6µM*	-4.3	-9.6%	u	-4.0	1.0
Cc1ccc(S(=O)(=O)NC2=NCN(Cc3ccccc3)CN2)cc1	u	2.3	0.0%	1.8%	-1.3	9.8
CCCc1c(C(=O)N/N=C/c2ccoc2)nnn1-c1nonc1N	-7.0%	-5.4	x	1.4%	-29.6	0.0
CC(C)c1ccc(N(C(=O)c2snc(C(N)=O)c2N)C(C(=O)NC2CCCC2)c2ccncc2)cc1 (configuration not stated)	23.1µM*	-3.0	x	18.4µM*	40.6	-3.2
Cc1ccc(NC(=O)Cn2c(-c3nonc3N)nc3ccccc32)c(Br)c1	u	x	7.0%	-0.7%	x	x

Screening data as filed in PubChem.
